# Measurements published in ChEMBL document CHEMBL2218924, “A broad activity screen in support of a chemogenomic map for kinase signalling research and drug discovery” (Biochem J, 2013).
# Legend:
# [1] = target: T1, Serine/threonine-protein kinase BRSK2 (Homo sapiens) (UniProt Q8IWQ3); details: at 1 µM
# T1 sequence (whole entry): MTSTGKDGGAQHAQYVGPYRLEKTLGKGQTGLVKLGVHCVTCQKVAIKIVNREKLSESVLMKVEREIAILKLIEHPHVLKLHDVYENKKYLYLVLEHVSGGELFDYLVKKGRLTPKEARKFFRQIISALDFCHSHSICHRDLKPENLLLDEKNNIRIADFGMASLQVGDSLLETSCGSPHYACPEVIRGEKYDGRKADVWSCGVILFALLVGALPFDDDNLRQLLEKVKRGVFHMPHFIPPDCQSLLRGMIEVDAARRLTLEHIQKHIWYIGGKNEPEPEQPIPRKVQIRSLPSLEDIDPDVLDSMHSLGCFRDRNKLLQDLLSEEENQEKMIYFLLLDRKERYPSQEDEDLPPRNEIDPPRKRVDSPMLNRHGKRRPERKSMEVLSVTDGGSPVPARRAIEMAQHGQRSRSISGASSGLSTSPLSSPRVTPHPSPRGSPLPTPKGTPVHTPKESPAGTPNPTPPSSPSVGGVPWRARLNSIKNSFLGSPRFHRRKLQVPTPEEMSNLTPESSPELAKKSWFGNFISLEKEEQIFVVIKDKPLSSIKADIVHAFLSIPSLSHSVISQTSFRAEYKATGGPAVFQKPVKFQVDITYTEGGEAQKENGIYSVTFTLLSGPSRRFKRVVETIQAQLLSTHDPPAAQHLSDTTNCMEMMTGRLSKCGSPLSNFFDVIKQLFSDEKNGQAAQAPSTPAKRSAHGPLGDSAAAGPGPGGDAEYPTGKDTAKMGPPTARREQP
# [2] = target: T1, Serine/threonine-protein kinase BRSK2 (Homo sapiens); details: at 10 µM
# [3] = target: T2, Cyclin-dependent kinase 1/cyclin B1 (Homo sapiens) (UniProt P06493+P14635); details: at 1 µM
# [4] = target: T2, Cyclin-dependent kinase 1/cyclin B1 (Homo sapiens); details: at 10 µM
# [5] = target: T3, Cyclin-dependent kinase 2/cyclin A (Homo sapiens) (UniProt P24941+P20248+P78396); details: at 1 µM
# [6] = target: T3, Cyclin-dependent kinase 2/cyclin A (Homo sapiens); details: at 10 µM
# [7] = target: T4, Cyclin-dependent kinase 2/cyclin E (Homo sapiens) (UniProt P24864+P24941+O96020); details: at 10 µM
# [8] = target: T5, CDK3/cyclin E (Homo sapiens) (UniProt P24864+O96020+Q00526); details: at 10 µM
# [9] = target: T6, Cyclin-dependent kinase 5/CDK5 activator 1 (Homo sapiens) (UniProt Q00535+Q15078); details: at 1 µM
# [10] = target: T6, Cyclin-dependent kinase 5/CDK5 activator 1 (Homo sapiens); details: at 10 µM
# [11] = target: T6, Cyclin-dependent kinase 5/CDK5 activator 1 (Homo sapiens); details: at 1 µM; remark: listed apart in the source
# [12] = target: T6, Cyclin-dependent kinase 5/CDK5 activator 1 (Homo sapiens); details: at 10 µM; remark: listed apart in the source
# [13] = target: T7, CDK6/cyclin D3 (Homo sapiens) (UniProt P30281+Q00534); details: at 1 µM
# [14] = target: T7, CDK6/cyclin D3 (Homo sapiens); details: at 10 µM
# [15] = target: T8, Serine/threonine-protein kinase BRSK1 (Homo sapiens) (UniProt Q8TDC3); details: at 1 µM
# T8 sequence (whole entry): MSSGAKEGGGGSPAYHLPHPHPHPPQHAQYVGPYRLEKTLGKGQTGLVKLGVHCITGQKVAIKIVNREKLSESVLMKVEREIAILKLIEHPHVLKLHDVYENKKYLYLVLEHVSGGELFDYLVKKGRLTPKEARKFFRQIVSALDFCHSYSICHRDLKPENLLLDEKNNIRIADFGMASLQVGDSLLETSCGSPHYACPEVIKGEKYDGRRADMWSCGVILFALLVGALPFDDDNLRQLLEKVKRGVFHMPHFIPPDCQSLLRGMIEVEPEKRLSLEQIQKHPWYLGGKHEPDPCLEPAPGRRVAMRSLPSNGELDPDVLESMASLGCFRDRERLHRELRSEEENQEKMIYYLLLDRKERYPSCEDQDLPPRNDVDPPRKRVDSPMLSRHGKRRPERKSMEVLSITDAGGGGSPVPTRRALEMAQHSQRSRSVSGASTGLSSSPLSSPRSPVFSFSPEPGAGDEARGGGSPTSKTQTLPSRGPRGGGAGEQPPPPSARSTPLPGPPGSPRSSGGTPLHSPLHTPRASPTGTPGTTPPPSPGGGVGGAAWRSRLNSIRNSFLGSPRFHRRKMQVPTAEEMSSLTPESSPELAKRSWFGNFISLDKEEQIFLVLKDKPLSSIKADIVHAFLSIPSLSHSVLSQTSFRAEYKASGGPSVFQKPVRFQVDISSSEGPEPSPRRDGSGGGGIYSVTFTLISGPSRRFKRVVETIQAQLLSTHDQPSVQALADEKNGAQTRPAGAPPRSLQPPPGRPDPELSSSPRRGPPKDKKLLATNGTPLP
# [16] = target: T8, Serine/threonine-protein kinase BRSK1 (Homo sapiens); details: at 10 µM
# [17] = target: T9, Cyclin-dependent kinase 7/ cyclin H (Homo sapiens) (UniProt P51946+P50613); details: at 10 µM
# [18] = target: T4, Cyclin-dependent kinase 2/cyclin E (Homo sapiens); details: at 1 µM
# [19] = target: T5, CDK3/cyclin E (Homo sapiens); details: at 1 µM
# [20] = target: T9, Cyclin-dependent kinase 7/ cyclin H (Homo sapiens); details: at 1 µM
# T6 sequence (Q00535 whole entry): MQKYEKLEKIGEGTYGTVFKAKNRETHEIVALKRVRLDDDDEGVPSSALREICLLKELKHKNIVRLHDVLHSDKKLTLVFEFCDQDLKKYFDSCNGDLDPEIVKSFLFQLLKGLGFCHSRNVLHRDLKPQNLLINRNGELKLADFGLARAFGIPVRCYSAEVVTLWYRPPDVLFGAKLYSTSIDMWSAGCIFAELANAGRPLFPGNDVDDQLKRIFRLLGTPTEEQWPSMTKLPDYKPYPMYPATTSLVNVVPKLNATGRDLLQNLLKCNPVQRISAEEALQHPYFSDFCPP
# T6 sequence (Q15078 99-307 partner limits assumed): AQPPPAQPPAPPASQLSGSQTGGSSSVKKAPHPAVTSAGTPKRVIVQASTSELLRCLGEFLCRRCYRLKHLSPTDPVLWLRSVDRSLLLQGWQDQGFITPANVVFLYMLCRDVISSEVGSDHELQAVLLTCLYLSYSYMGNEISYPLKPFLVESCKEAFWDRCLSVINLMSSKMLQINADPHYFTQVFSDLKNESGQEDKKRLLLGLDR
# T2 sequence (P06493 whole entry, looked up): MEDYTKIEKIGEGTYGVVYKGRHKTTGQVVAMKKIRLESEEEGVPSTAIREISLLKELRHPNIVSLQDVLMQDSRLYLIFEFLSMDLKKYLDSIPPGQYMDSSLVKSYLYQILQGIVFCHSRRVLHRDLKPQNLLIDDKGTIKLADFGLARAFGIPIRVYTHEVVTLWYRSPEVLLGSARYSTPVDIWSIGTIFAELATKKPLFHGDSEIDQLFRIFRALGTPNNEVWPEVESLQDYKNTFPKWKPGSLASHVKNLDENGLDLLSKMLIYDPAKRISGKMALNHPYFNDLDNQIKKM
# T2 sequence (P14635 whole entry, looked up): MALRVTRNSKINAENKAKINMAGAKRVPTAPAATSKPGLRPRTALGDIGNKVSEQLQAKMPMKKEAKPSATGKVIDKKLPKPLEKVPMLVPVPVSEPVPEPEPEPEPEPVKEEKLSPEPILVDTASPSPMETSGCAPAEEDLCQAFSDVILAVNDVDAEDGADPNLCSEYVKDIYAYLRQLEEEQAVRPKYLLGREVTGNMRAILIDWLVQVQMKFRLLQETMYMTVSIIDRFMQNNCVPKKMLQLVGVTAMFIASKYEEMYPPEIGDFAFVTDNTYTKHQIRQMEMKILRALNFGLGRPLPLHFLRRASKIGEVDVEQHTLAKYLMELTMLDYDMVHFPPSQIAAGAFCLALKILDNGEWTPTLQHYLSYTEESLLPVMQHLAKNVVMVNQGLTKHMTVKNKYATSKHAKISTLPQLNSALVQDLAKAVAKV
# T5 sequence (O96020 whole entry, looked up): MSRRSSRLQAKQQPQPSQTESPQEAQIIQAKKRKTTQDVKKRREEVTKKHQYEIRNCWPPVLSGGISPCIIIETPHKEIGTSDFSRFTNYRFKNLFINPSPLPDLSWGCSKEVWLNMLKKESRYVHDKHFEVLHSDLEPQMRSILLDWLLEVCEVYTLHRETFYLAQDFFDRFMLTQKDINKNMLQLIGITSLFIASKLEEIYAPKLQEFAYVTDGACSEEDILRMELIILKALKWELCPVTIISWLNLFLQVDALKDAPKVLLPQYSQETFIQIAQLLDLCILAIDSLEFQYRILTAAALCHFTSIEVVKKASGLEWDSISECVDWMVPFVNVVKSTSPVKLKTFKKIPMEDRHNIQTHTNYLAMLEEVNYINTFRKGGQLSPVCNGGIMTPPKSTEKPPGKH
# T5 sequence (P24864 whole entry, looked up): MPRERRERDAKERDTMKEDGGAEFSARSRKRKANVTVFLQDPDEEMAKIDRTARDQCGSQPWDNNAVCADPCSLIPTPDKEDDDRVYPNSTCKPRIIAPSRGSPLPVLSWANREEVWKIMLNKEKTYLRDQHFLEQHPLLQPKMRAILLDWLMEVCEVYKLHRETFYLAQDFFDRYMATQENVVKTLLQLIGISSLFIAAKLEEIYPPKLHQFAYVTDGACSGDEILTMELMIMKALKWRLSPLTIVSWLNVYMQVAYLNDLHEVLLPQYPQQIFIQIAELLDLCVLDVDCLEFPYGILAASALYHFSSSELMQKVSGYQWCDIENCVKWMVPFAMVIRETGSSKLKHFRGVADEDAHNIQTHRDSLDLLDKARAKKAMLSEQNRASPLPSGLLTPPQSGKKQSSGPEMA
# T5 sequence (Q00526 whole entry, looked up): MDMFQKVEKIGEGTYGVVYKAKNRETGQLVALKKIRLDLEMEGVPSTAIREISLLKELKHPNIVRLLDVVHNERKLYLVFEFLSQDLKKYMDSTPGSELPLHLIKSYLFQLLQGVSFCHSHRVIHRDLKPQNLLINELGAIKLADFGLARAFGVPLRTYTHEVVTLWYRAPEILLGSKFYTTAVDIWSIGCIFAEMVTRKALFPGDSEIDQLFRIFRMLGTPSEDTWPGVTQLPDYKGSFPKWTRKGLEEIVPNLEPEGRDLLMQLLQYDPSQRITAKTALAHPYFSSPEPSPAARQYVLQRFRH
structure (smiles),measurement,setting,value
O=C1Cc2c([nH]c3ccc([N+](=O)[O-])cc23)-c2ccccc2N1,residual activity,[1],32%
same,residual activity,[2],20%
same,residual activity,[3],47%
same,residual activity,[4],23%
same,residual activity,[5],14%
same,residual activity,[6],10%
same,residual activity,[7],11%
same,residual activity,[8],6%
same,residual activity,[9],9%
same,residual activity,[10],6%
same,residual activity,[11],6%
same,residual activity,[12],6%
same,residual activity,[13],60%
same,residual activity,[14],26%
O=S(=O)(NCCNC/C=C/c1ccc(Br)cc1)c1cccc2cnccc12,residual activity,[15],80%
same,residual activity,[16],53%
same,residual activity,[8],59%
same,residual activity,[12],63%
same,residual activity,[17],41%
O=C(Nc1ccc(Cl)cc1)c1ccccc1NCc1ccncc1,residual activity,[16],126%
same,residual activity,[5],126%
same,residual activity,[13],102%
same,residual activity,[14],102%
same,residual activity,[17],124%
COc1cc2c(cc1OC)-c1n[nH]c(Nc3cccc(F)c3)c1C2,residual activity,[1],104%
same,residual activity,[3],114%
same,residual activity,[4],103%
same,residual activity,[18],98%
same,residual activity,[7],68%
same,residual activity,[19],78%
same,residual activity,[8],46%
same,residual activity,[9],82%
same,residual activity,[10],53%
same,residual activity,[11],81%
same,residual activity,[12],61%
same,residual activity,[13],76%
same,residual activity,[14],71%
same,residual activity,[20],83%
same,residual activity,[17],75%
O=C(Nc1nc2ccccc2n1CCN1CCOCC1)c1cccc([N+](=O)[O-])c1,residual activity,[15],83%
same,residual activity,[16],78%
same,residual activity,[3],114%
same,residual activity,[4],103%
same,residual activity,[18],106%
same,residual activity,[7],104%
same,residual activity,[13],88%
same,residual activity,[14],88%
same,residual activity,[20],75%
same,residual activity,[17],77%
O=C1NC(=O)C(c2cn(CCCn3ccnc3)c3ccccc23)=C1Nc1ccccc1,residual activity,[15],59%
same,residual activity,[16],75%
same,residual activity,[5],103%
same,residual activity,[6],21%
same,residual activity,[18],76%
same,residual activity,[7],24%
same,residual activity,[19],51%
same,residual activity,[8],13%
same,residual activity,[9],64%
same,residual activity,[10],20%
same,residual activity,[11],71%
same,residual activity,[12],24%
same,residual activity,[13],82%
same,residual activity,[14],68%
same,residual activity,[20],77%
same,residual activity,[17],64%
CCOc1nc(NC(=O)Cc2cc(OC)ccc2OC)cc(N)c1C#N,residual activity,[19],82%
same,residual activity,[13],100%
COc1ccc(-c2cnc3c(-c4ccsc4)cnn3c2)cc1,residual activity,[18],99%
same,residual activity,[7],96%
same,residual activity,[19],85%
same,residual activity,[10],88%
same,residual activity,[11],85%
same,residual activity,[13],85%
same,residual activity,[14],96%
same,residual activity,[20],90%
Nc1ncnc2c1c(-c1ccc(Oc3ccccc3)cc1)cn2C1CCCC1,residual activity,[15],17%
same,residual activity,[1],63%
same,residual activity,[2],61%
same,residual activity,[3],104%
same,residual activity,[4],85%
same,residual activity,[5],113%
same,residual activity,[6],72%
same,residual activity,[18],94%
same,residual activity,[7],79%
same,residual activity,[19],90%
same,residual activity,[8],81%
same,residual activity,[9],78%
same,residual activity,[10],58%
same,residual activity,[11],80%
same,residual activity,[12],76%
same,residual activity,[13],85%
same,residual activity,[14],66%
same,residual activity,[20],78%
same,residual activity,[17],95%
Cn1sc(=O)n(Cc2ccccc2)c1=O,residual activity,[15],86%
same,residual activity,[16],83%
same,residual activity,[5],79%
same,residual activity,[6],79%
same,residual activity,[18],96%
same,residual activity,[7],95%
same,residual activity,[19],83%
same,residual activity,[8],79%
same,residual activity,[9],81%
same,residual activity,[10],81%
same,residual activity,[11],97%
same,residual activity,[12],97%
same,residual activity,[13],89%
same,residual activity,[14],82%
same,residual activity,[20],99%
same,residual activity,[17],86%
O=C1Cc2c([nH]c3ccc(Br)cc23)-c2ccccc2N1,residual activity,[15],64%
same,residual activity,[16],37%
same,residual activity,[3],52%
same,residual activity,[4],9%
same,residual activity,[18],36%
same,residual activity,[7],2%
same,residual activity,[19],54%
same,residual activity,[8],9%
same,residual activity,[11],47%
same,residual activity,[12],9%
same,residual activity,[13],78%
same,residual activity,[14],30%
same,residual activity,[20],91%
same,residual activity,[17],80%
CCCCc1c(-c2ccc(OC)cc2)[nH]c2nccnc12,residual activity,[1],104%
same,residual activity,[3],31%
same,residual activity,[4],26%
same,residual activity,[5],48%
same,residual activity,[6],25%
same,residual activity,[18],30%
same,residual activity,[7],46%
same,residual activity,[19],40%
same,residual activity,[8],32%
same,residual activity,[9],19%
same,residual activity,[10],33%
same,residual activity,[11],25%
same,residual activity,[12],38%
same,residual activity,[13],87%
same,residual activity,[14],58%
same,residual activity,[20],84%
same,residual activity,[17],44%
Nc1nccc(-c2c(-c3ccc(F)cc3)ncn2C2CCNCC2)n1,residual activity,[1],128%
same,residual activity,[2],82%
same,residual activity,[3],115%
same,residual activity,[5],79%
same,residual activity,[6],77%
same,residual activity,[20],100%
same,residual activity,[17],68%
CC(C)N(CCC(=O)c1ccc2ccccc2c1)Cc1ccccc1,residual activity,[15],87%
same,residual activity,[19],86%
same,residual activity,[8],77%
same,residual activity,[9],87%
same,residual activity,[11],79%
same,residual activity,[12],81%
same,residual activity,[13],87%
same,residual activity,[14],78%
same,residual activity,[20],83%
same,residual activity,[17],82%
CSc1nc(-c2ccc(F)cc2)c(-c2ccnc(NC(C)c3ccccc3)c2)[nH]1 (centres undefined),residual activity,[15],100%
same,residual activity,[16],55%
same,residual activity,[3],98%
same,residual activity,[4],86%
same,residual activity,[6],80%
same,residual activity,[18],96%
same,residual activity,[7],86%
same,residual activity,[19],93%
same,residual activity,[8],84%
same,residual activity,[10],101%
same,residual activity,[20],100%
same,residual activity,[17],67%
O=c1cc(N2CCOCC2)oc2c(-c3ccccc3)cccc12,residual activity,[5],131%
N#C/C(=C\c1ccc(O)c(O)c1)C(=O)NCc1ccccc1,residual activity,[6],85%
same,residual activity,[19],100%
same,residual activity,[8],81%
COc1ccc(CNC(=O)Nc2ncc([N+](=O)[O-])s2)cc1,residual activity,[5],78%
same,residual activity,[6],79%
same,residual activity,[19],68%
same,residual activity,[8],26%
same,residual activity,[17],69%
O=C1Nc2ccccc2/C1=C\c1c(Cl)[nH]c2ccccc12,residual activity,[16],46%
same,residual activity,[4],68%
same,residual activity,[5],83%
same,residual activity,[6],57%
same,residual activity,[18],82%
same,residual activity,[7],58%
same,residual activity,[8],55%
same,residual activity,[10],40%
same,residual activity,[12],40%
same,residual activity,[14],32%
same,residual activity,[17],59%
COc1cc2nccc(Oc3ccc(NC(=O)Nc4cc(C)on4)c(Cl)c3)c2cc1OC,residual activity,[15],65%
same,residual activity,[16],46%
same,residual activity,[5],106%
same,residual activity,[6],99%
same,residual activity,[13],96%
same,residual activity,[14],99%
same,residual activity,[20],99%
same,residual activity,[17],107%
COc1ccc(COc2ccc(Cc3cnc(N)nc3N)cc2OC)cc1,residual activity,[1],99%
same,residual activity,[2],115%
same,residual activity,[4],109%
CCN1/C(=C/C(C)=O)Sc2ccc(OC)cc21,residual activity,[18],81%
same,residual activity,[7],76%
same,residual activity,[19],82%
same,residual activity,[8],80%
same,residual activity,[12],71%
same,residual activity,[20],82%
same,residual activity,[17],81%
